In general, IC50 refers to the concentration that gives 50% inhibition.

The values below come from PubChem BioAssay.

This experiment in a line: Coupled enzyme confirmation of inhibitors against recombinant Mtb PanC (AID 375). The settings on record: coupled enzyme assay; measured here: coupling enzymes IC50 repeat trials unless noted.
For the compound `Cc1ccc(Cn2ccc(NC(=O)c3cc(-c4ccc(Cl)cc4)on3)n2)cc1`, the IC50 is greater than 100 µM.

`Cc1ccc(Cn2ccc(NC(=O)c3cc(-c4ccco4)on3)n2)cc1`: the IC50 is greater than 100 µM.

For the compound `Cc1ccccc1Cn1nc(C)c(NC(=O)c2noc3c2CC(C(C)(C)C)CC3)c1C` (stereo unspecified), the IC50 was greater than 100 µM.

On to `Cc1cc(C(=O)Nc2cc(C)n(Cc3ccc(Cl)cc3)n2)no1`, for which the 50% inhibitory concentration (IC50) was greater than 100 µM.

`Cc1cc(NC(=O)c2noc3c2CCCC3)nn1Cc1ccc(Cl)cc1`: the IC50 was greater than 100 µM.

In the case of `Cc1ccc(Cn2ccc(NC(=O)c3noc4c3CCCC4)n2)cc1`, the IC50 is greater than 100 µM.

`Cc1ccc(Cn2ccc(NC(=O)c3cc(-c4ccc(F)cc4)on3)n2)cc1`: the IC50 is greater than 100 µM.

Regarding `Cc1ccc(Cn2ccc(NC(=O)c3cc(-c4cccc(Cl)c4)on3)n2)cc1`, the IC50 is greater than 100 µM.

As for `COc1ccc(-c2cc(C(=O)Nc3cc(C)n(Cc4ccc(Cl)cc4)n3)no2)cc1OC`, the IC50 was greater than 100 µM.

Consider `Cc1ccc(Cn2ccc(NC(=O)c3cc(-c4ccc(Br)cc4)on3)n2)cc1`, for which the IC50 was greater than 100 µM.

Regarding `COc1ccc2c(c1)CCc1c(C(=O)Nc3cc(C)n(Cc4ccc(Cl)cc4)n3)noc1-2`, the half-maximal inhibitory concentration (IC50) was greater than 100 µM.

Take `O=c1c2ccccc2[se]n1-c1ccccc1`: the IC50 was 0.485 µM [measured here: coupling enzymes counter-screen IC50].

Turning to `Cc1ccc(Cn2ccc(NC(=O)c3noc4c3CCCCC4)n2)cc1`, the half-maximal inhibitory concentration (IC50) is greater than 100 µM.

Turning to `Cc1cc(NC(=O)c2cc(-c3cccs3)on2)nn1Cc1ccc(Cl)cc1`, the IC50 was greater than 100 µM.

Take `COc1ccccc1-c1cc(C(=O)Nc2cc(C)n(Cc3ccc(Cl)cc3)n2)no1`: the concentration for half-maximal inhibition (IC50) was greater than 100 µM.

Take `Cc1cc(NC(=O)c2noc3c2CCCCC3)nn1Cc1ccc(Cl)cc1`: the IC50 was greater than 100 µM.
